Compound activity as filed in PubChem.
Sampled rows, rich in hits. Any-hit rate of the full collection: about 1.6%.
12-LOX inh: inhibitors of human 12S-lipoxygenase ALOX12 | P18054 | purified 12hLO, xylenol orange hydroperoxide absorbance | Potency, µM (titrated, usually from 108 µM), for inactives: top-dose activity change, negative = inhibition, most hits filed as inhibitors | 580,000 compounds, 1.1% hits | AID 1671190; note: % is set by controls: 0 for no effect and ±100 for the full control effect
Target sequence (P18054 whole entry, looked up): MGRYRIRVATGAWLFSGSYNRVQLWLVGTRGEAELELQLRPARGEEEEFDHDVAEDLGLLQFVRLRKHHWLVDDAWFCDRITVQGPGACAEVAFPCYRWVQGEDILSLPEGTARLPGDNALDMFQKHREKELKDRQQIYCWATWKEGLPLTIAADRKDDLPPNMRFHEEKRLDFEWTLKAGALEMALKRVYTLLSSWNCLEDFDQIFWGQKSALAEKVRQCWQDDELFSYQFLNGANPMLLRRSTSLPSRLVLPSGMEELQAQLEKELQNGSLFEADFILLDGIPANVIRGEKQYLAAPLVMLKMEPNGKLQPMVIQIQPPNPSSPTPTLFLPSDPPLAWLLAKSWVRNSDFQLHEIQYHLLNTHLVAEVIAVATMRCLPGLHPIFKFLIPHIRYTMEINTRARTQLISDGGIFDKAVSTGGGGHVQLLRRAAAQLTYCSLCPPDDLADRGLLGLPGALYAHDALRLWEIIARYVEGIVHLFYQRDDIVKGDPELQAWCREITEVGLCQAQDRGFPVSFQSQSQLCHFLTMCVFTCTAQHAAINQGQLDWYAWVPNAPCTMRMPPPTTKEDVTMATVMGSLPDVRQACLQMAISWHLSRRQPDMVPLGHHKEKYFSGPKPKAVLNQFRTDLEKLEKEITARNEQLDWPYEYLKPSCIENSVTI
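Hydroperoxide product was detected by ferrous iron/xylenol orange as the 573 to 405 nm absorbance ratio. Arachidonic acid at 40 uM (final) was turned over for 30 min at room temperature by 150 nM human 12hLO, pH 7.0 Hepes buffer, after 15 min compound preincubation.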
gsp antag: antagonists of gsp mutant (McCune-Albright syndrome); AID 624288; gsp-mutant cells, cAMP HTRF, 30 min; 340,000 compounds, 0.4% hits; Potency, µM (titrated, usually from 76.9 µM), without a hit: at the highest dose activity change, negative = inhibition, usual class: inhibitors; calls by dose curve; cell line not stated here;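 note: intracellular cAMP measured with PDE inhibitor Ro 20-1724 present during compound exposure; % is set by controls: 0 for no effect and ±100 for the full control effect; nearly all actives have a fitted effect of over 65% in size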
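Cells in G418 medium, seeded 16-24 h, 37C; buffer exchange to DPBS + 1 mM CaCl2, 0.5 mM MgCl2, 0.05% BSA; cpds in DMSO + […] (300 uM stock), 30 min 37C; HTRF cAMP detection.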
gsp ag: activates gsp, the McCune-Albright syndrome mutation. Potency, µM (highest dose often 76.9 µM), for inactives: at the highest dose activation (cAMP increase), actives largely listed as activators. gsp mutant cells, cAMP HTRF, 30 min. 340,000 compounds, 0.13% hits; active = well fitted activation curve with a large enough effect; inconclusive = small, poorly fitted or top-dose-only effect, or another doubt; inactive = no such curve, though single readings can be large or run the other way; cell line not stated here;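 note: phosphodiesterase inhibitor Ro 20-1724 added with compounds to block cAMP breakdown; nearly all actives have a fitted effect of over 60% in size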
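Cells in DMEM/10% FBS with G418 were pretreated with compounds in DMSO plus […] (300 uM stock) for 30 min at 37C. cAMP was measured by HTRF (cAMP-d2 plus anti-cAMP antibody-K) after 30 min at room temperature.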
FUS suppressor: FUS proteinopathy suppression in yeast; 390,000 compounds, 0.24% hits; S. cerevisiae FUS-expressing, growth rescue, OD600, 24 h; Potency, µM (highest dose often 76.6 µM), most hits filed as activators;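 note: plate controls were DMSO vehicle for no effect and reference control for full effect; nearly all actives have a fitted effect of over 55% in size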
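Toxicity suppression screen in FUS-yeast. Cells induced with 2% galactose, starting OD 0.005, treated 24hr at 30C with compounds at multiple final concentrations; growth by OD600.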
Mito fusion act: blocks mitochondrial division or promotes mitochondrial fusion | S. cerevisiae fusion-defective mutant growth rescue, CellTiterGlo 48 h | Potency, µM (top dose mostly 46.1 µM), for the others: top-dose growth rescue (activation), hits mostly activators | 320,000 compounds, 0.23% hits; note: % of control where 0% means no effect; nearly all actives have a fitted effect of over 45% in size
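Yeast fusion mutant, YPEG (non-fermentable carbon), compound, 48 h at 37C non-permissive; CellTiterGlo added, 10 min RT, luminescence read. Rescued growth = division inhibition.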
* hit, by the source's call; i = inactive; ? = inconclusive; nt = no result shown; ! = not confirmed by another sample; [ ] = dose if it differs, or a comment. Unless noted, calls come from the whole dose curve; as a rule, active = well fitted curve in the direction sought with a large enough effect; inconclusive = small, poorly fitted or top-dose-only effect, or another doubt; inactive = no such curve, though single readings can be large; an effect the other way counts as inactive or inconclusive. Potency is the fitted concentration of half-maximal effect.

SMILES | 12-LOX inh | gsp antag | gsp ag | FUS suppressor | Mito fusion act
COc1ccc(NC(=O)N[C@@H]2C=C[C@@H](c3c(C)nn(-c4ccc(C(C)C)cc4)c3C)C2)cc1 | 0.8% | nt | nt | nt | nt
Cc1ccc(S(=O)(=O)N2CCOCC2)cc1NC(=O)COC(=O)CCc1c[nH]c2ccccc12 | -4.5% | -8.3% | 6.2% | nt | nt
Cc1ccc2[nH]c(=O)c(CN(C)C(=O)c3cccc(Cl)c3)cc2c1 | -21.1% | nt | nt | nt | nt
COCCn1c(SCc2nc(C(C)(C)C)no2)nc2sc(C)c(C)c2c1=O | -7.2% | nt | nt | nt | nt
CCC1(C)Cc2c(sc3c2c2ncnn2c2nnc(SCC(=O)NCc4ccco4)n32)CO1 (configuration not stated) | 28.1% | -0.9%[15.4 µM] | 2.82µM* | i | 6.8%
Cc1oc(-c2ccccc2)nc1CC(=O)Nc1ccc(OC(F)F)cc1 | -3.8% | nt | nt | nt | nt
CCCCn1nc(C)c2c(C(F)(F)F)cc(-c3ccc(Br)cc3)nc21 | -8.2% | nt | nt | nt | nt
CCOc1nc2ccccc2nc1N1CCC(C(=O)Nc2ccc(C(C)C)cc2)CC1 | 20.2% | nt | nt | nt | nt
Cc1cccc(CS(=O)Cc2cccc(C(F)(F)F)c2)c1 (configuration not stated) | 31.1% | nt | nt | nt | nt
CCCc1nc2ccc(C(=O)OC)cn2c1Cc1ccc(C)cc1 | 10µM* | nt | nt | i | nt
CC(C)Cn1c(N)c(C(=O)COC(=O)c2ccc(Br)cc2)c(=O)n(C)c1=O | 142.2% | 35.5µM* | ? | i | nt
Cn1nc(C(=O)OCC(N)=O)c2ccccc2c1=O | 7.9% | nt | nt | nt | nt
Oc1ccc(Nc2nc(-c3ccccc3F)nc3ccccc23)cc1 | 17.8µM*! | -1.3% | 17.6% | i | 4.4%
CCCNC(=O)N[C@@H]1CCC[C@@H](C(=O)NCCOC)CC(=O)N(C)C1 | 25.1µM* | nt | nt | nt | nt
CC(C)CCNc1nc(-c2ccc3c(c2)NC(=O)CO3)cs1 | 16.1% | nt | nt | nt | nt
COc1cccc(-c2nc(N3CCN(C)CC3)c3ccccc3n2)c1O | -13.1% | -3.9% | 12.4% | i | 3.9%
CO[C@H]([C@H](C)/C=C/N(C)C=O)[C@@H](C)C(=O)CC[C@H](C)[C@H](O)[C@H](C)[C@H]1OC(=O)/C=C/C(C)=C/C[C@H](O)C[C@@H]2C=CC[C@@H](C[C@H](OC)[C@@H](C)[C@@H](OC)C[C@@H](OC)[C@@H]1C)O2 | nt | nt | nt | 14.1µM* | nt
COc1ccc(S(=O)(=O)Nc2cccc3c2O[C@H](CN(C)Cc2ccc(Oc4ccccc4)cc2)[C@@H](C)CN([C@H](C)CO)C3=O)cc1 | ? | -35.2% | nt | ? | nt
CCCCN(C(=O)CSc1nn(-c2ccc(F)cc2)c(=S)s1)c1c(N)n(CCCC)c(=O)[nH]c1=O | -2.1% | -1.9% | -11.3%[15.4 µM] | 7.08µM* | -3.5%
O=C(COC(=O)c1cc(=O)[nH]c2ccccc12)c1cccc2ccccc12 | -52.5% | nt | nt | nt | nt
O=C(CSc1nnc(-c2ccccc2)n1-c1ccc(Cl)cc1)Nc1ccccc1-c1ccccc1 | nt | nt | nt | 8.91µM* | nt
Clc1ccc(N2CCN(Cc3ccco3)CC2)cc1 | 0.631µM* | 3.4% | 18.5%[15.4 µM] | i | 5.7%
Cc1cccc2sc(N(CCCN(C)C)C(=O)c3ccc4ncsc4c3)nc12 | ? | 4.8% | -0.9% | i | -15.1%
Cc1ccccc1NC(=S)NC(=O)/C=C/c1ccco1 | 0.0% | -1.3% | -23.2%[15.4 µM] | 8.91µM* | -20.1%
O=[N+]([O-])c1cccc(N=Nc2ccc(O)cc2O)c1 | 20µM* | ? | 15.9% | i | nt
SMILES | 12-LOX inh | gsp antag | gsp ag | FUS suppressor | Mito fusion act
COc1ccc(S(=O)(=O)n2nc(-c3ccco3)nc2NCc2ccc(N(C)C)cc2)cc1 | -26.3% | nt | nt | 31.6µM* | nt
COc1cc(-c2nn3c(C4CCCCC4)nnc3s2)cc(OC)c1OC | 25.1µM* | 6.0% | ? | i | 2.6%
Cc1cccc(C)c1Nc1nnc(SCC(=O)c2ccc(Br)s2)s1 | 11.6% | 17.9% | -8.9% | nt | 17.8µM*
O=[S+]1([O-])NCC2(CCN(Cc3ccsc3)CC2)Oc2ncccc21 | 2.2%[6.33 µM] | nt | nt | nt | nt
O=C(Nc1cccc(F)c1)c1cc(-c2ccc[nH]2)n[nH]1 | 20µM* | nt | nt | nt | nt
N#C/C(=N\Nc1cccc(C(F)(F)F)c1)C(=O)c1csc(-c2cccnc2)n1 | ? | 25.1µM* | -10.6% | i | ?
COc1cc(OC)cc(C(=O)N2CCN(C(=O)c3cccc(F)c3)CC2)c1 | 25.9% | 6.6% | 10.4% | i | 1.1%
COc1ccc(OC)c(NC2c3ncccc3C(=O)N2Cc2ccco2)c1 (configuration not stated) | ? | -3.4% | 14.3% | 35.5µM* | 0.0%
Cc1ccnc(NS(=O)(=O)c2ccc(N3C(=O)c4c(Cl)c(Cl)c(Cl)c(Cl)c4C3=O)cc2)n1 | -11.8% | -13.9% | -7.4%[15.4 µM] | i | -3.5%
CCC(C(=O)NCCc1ccc(SC)cc1)n1nc(C)c2c(C)n(-c3ccc(C)cc3)nc2c1=O (configuration not stated) | -19.3% | nt | nt | i | nt
CCOc1ccc(C=Nc2ccc(N(C)C)cc2)cc1 | 31.6µM* | nt | nt | nt | nt
CC(/C=N/NC(=O)c1cc(-c2ccncc2)nc2ccccc12)=C\c1ccco1 | nt | 9.1% | 15.7% | 28.2µM* | 2.9%
CC(C)OCc1ccc(C(=O)Nc2cccc(OC(F)(F)F)c2)cc1 | -8.0% | nt | nt | nt | nt
CCc1ccc(C(=O)NNc2ccc(C)c(Cl)c2)cc1 | 15.8µM* | 2.6% | -2.8%[15.4 µM] | i | 3.9%
COc1ccc(S(=O)(=O)Nc2cccc3c2O[C@H](CN(C)Cc2ccc(-c4ccccc4)cc2)[C@@H](C)CN([C@H](C)CO)C3=O)cc1 | -7.9% | -21.2% | nt | 25.1µM* | nt
COc1cc(C(C)=O)ccc1OCC(O)Cn1nc(C)c(Br)c1C (configuration not stated) | 4.47µM* | 6.9% | -21.8% | i | 0.8%
CC(=O)NNC(=S)NC(C)c1ccccc1 (configuration not stated) | 48.1% | nt | nt | nt | nt
Cc1ccsc1C(=O)N1CCCC1c1noc(COc2ccc(F)cc2)n1 (configuration not stated) | -3.7% | nt | nt | nt | nt
CCCCOc1cccc(C(=O)NC(=S)Nc2ccc(Cl)c(C(=O)O)c2)c1 | 5.62µM* | -10.0% | -4.4% | i | 4.1%
COc1ccc2nc(C)cc(SCC(NC(C)=O)C(=O)OC(C)C)c2c1 (configuration not stated) | ? | -5.5% | ? | i | 2.9%
Cc1ccc(-c2cc(-c3nnc(SCC(=O)Nc4ccccc4-c4ccccc4)n3N)[nH]n2)cc1 | nt | nt | nt | 17.8µM* | nt
CN(C)c1ccc(NC(=O)C2C3C=CC(C3)C2C(=O)O)cc1 (configuration not stated) | -13.5% | 28.2µM* | -110.3% | i | -0.9%
CC(=O)Oc1ccc(-c2nc(-c3cccc(Br)c3)no2)cc1 | -0.4% | nt | nt | nt | nt
COc1nn(C)c2nc(C)c(CCC(=O)NC(C)C3CC3)c(C)c12 (configuration not stated) | -16.2% | nt | nt | nt | nt
CCN(CC(=O)Nc1ccc(NC(C)=O)cc1)C(=O)/C=C/c1cn(-c2ccccc2)nc1-c1ccc(C)cc1 | 0.7% | -22.3% | 10.1%[15.4 µM] | 31.6µM* | -2.0%
